Source: ChEMBL document CHEMBL3988442, “University of Dundee, Small-Polar-MMV Screening Library” (2021)
Hit rate of the full screen: of about 48,000 compounds, about 13,000 (27%) showed an effect of 50% or more. This is one part of the list.

Test system: Wolbachia pipientis
Experiment: Anti-Wolbachia Cell-Based Screen
Format: functional
Parameters: scale not given: in the data most compounds retested in dose-response had high values
Conditions: 5 µM

Compound | Percent Effect [%]
Cc1ccc(CN2Cc3c(C(=O)N(C)C)nn(C)c3C2)s1.O=C(O)C(F)(F)F | -8.124
Cc1ncc(CN2Cc3ccccc3O[C@]3(CC[C@H](CO)CC3)C2)cn1.Cl | -8.047
CCNC(=O)c1nc2c(s1)CCCN2S(C)(=O)=O | -29.83
Cn1ccc2c(C(=O)N3CCC(C(N)=O)CC3)cccc21 | 2.253
CCn1cc(CN2CCC(NS(C)(=O)=O)CC2)cc1C#N | -7.298
CC(C)[C@@H]1CN(C(=O)CN(C)Cc2ccc(F)cc2)C[C@H]1C(=O)O | -17.02
CCC(C(=O)NCc1cc(N2CCOCC2)ncn1)n1cccn1 (configuration not stated) | -0.1761
CC(C)CC(=O)N1CCCC1c1nccnc1Nc1ncccn1 (configuration not stated) | 105.7
CC(=O)c1cc(CN2C[C@@H](CN3CCC(O)CC3)[C@@H](CO)C2)n(C)c1 | 12.27
CC1(C)CC(=O)N(CC(=O)Nc2ccon2)c2ccccc21 | 100.4
O=C(c1ccccn1)N1CCC(c2nc(O)cc(-c3ccncc3)n2)C1 (configuration not stated) | 109.3
CCc1nnc2n1CCN(C(=O)c1ccc3c(c1)NC(=O)CO3)C2 | -1.668
Cc1nsc(N2CCN(CC(=O)NCc3cccnc3)CC2)n1 | 1.2
CC(C)N(CC(N)=O)C(=O)c1cc(F)ccc1N1CCN(C)CC1 | 95.17
CCC(Oc1ccc(N(C)S(C)(=O)=O)cc1)C(=O)N(C)C (configuration not stated) | -17.11
O=C(NCCNc1ccc(C(F)(F)F)cn1)c1ccoc1 | 28.2
Cc1cnc(NC(=O)c2cccc(CN(C)Cc3ncccc3C)c2)s1 | 0.1885
CCc1cn[nH]c1C1CCCN(C(=O)c2cc(C(C)C)on2)C1 (configuration not stated) | 3.205
Cc1cc(=O)n2ncnc2n1CC(O)c1ccccc1 (configuration not stated) | -22.33
CC(=O)NCC(=O)N1CCOC(c2cccc(N)n2)C1 (configuration not stated) | 128.4
Cc1cccc(-c2noc([C@@H]3C[C@@H](O)CN3Cc3ccc(CO)o3)n2)c1 | 5.801
Cc1ccc(OCCNC(=O)C2CCOCC2)c(C)c1 | -7.551
O=C(CC1CC1)N1CCC2(COCc3cnc(-c4ccccc4)nc32)C1 (configuration not stated) | -2.156

Compound | Percent Effect [%]
O=C(Cc1ccsc1)N1C[C@@H]2COC[C@]2(COCc2cccnc2)C1.O=C(O)C(F)(F)F | -1.782
COCCN1CCCn2cnc(CNC3CCCC3)c2C1.Cl.Cl | -22.39
CCC(=O)NC1CCCN(Cc2ccc(NC(C)=O)cc2)C1 (configuration not stated) | 21.19
CCn1cc2c(n1)CN(Cc1sccc1C)CC2COCC1CC1.O=C(O)C(F)(F)F (configuration not stated) | 6.988
CS(=O)(=O)N1CCC(Oc2ccc(C(=O)N3CCSCC3)cc2Cl)CC1 | 7.501
CCc1c(NCc2cccnc2)cnn1CC(C)C | -15.31
Cc1ccc(C2(O)CCN(Cc3nnc(-c4cccnc4)o3)CC2)nc1 | -8.871
COc1cccc(CCC2CCCN(C(=O)c3ccc(OC)o3)C2)c1 (configuration not stated) | -11.16
c1cnc(N2CCC(c3csc(Nc4cnccn4)n3)CC2)nc1 | 101.3
Cc1nnc(NC(=O)N2CCN(Cc3ccc(F)cc3)C(=O)C2)s1 | -5.387
N#Cc1ccc(C(=O)NS(=O)(=O)c2ccc(F)c(F)c2)cc1 | 6.651
CC(C)S(=O)(=O)Cc1cccc(NC(=O)c2ccc[nH]2)c1 | 19.64
c1cnc(N2CCCC(c3csc(Nc4cnccn4)n3)C2)nc1 (configuration not stated) | 106
Cc1cc(C)c2nc(C)c(C(=O)N3CCC(CCN(C)C)CC3)cc2c1 | 84.1
CCOCC1COCCC12CCN(C(=O)C1=CCCC1)CC2 (configuration not stated) | -18.23
COCc1nccc(C2CCCN(Cc3ccc(C#N)cc3F)C2)n1 (configuration not stated) | 7.365
COc1ccc(CCC(=O)N(C)CCN2CCOCC2)cc1OC | 6.913
Cc1ccc(CNC(=O)CCN2CCOC(C(F)(F)F)C2)cc1 (configuration not stated) | -2.283
O=C(C1CCC1)N1CCO[C@H]2[C@H](OCCCn3cccn3)CC[C@@H]21.O=C(O)C(F)(F)F | 102.2
CC(C)OCCCNC(=O)CS(=O)(=O)Cc1cccc(Cl)c1 | 109.4
Cc1nn(C)c(C)c1OCC(=O)NCC(O)c1ccccc1F (configuration not stated) | -4.984
Cc1ccc(C(=O)NC2CCN(C(C)C)C2)c(=O)[nH]1 (configuration not stated) | 89.09
NC1CCc2c(ccc(=O)n2Cc2ccncc2)C1 (configuration not stated) | -38.16

Compound | Percent Effect [%]
COCCNC(=O)Nc1cc2c(cc1SC)OCCO2 | 8.638
COc1ccc(C2CC(=O)Nc3c2nc2n3CCCC2)cc1OC (configuration not stated) | 9.396
CN(C)C(=O)N1CCC2(CC1)NC(=O)c1ccccc12.Cl | -7.31
CCCc1nc(C(=O)NCCCn2nnc3ccccc32)cs1 | 3.085
CC(C)NC(=O)[C@@H]1C[C@@H](N)CN1C(=O)CCSCc1ccc(F)cc1 | -8.578
O=C1CCNc2ccccc2CN1Cc1ccco1 | 99.7
CN(C)C(=O)N1CCN(Cc2ccccc2)[C@@H]2CS(=O)(=O)C[C@@H]21 | -15.23
CC(C)CNC(=O)c1ccc(NC(=O)NCC2CC2)cc1Cl | -12.02
O=C(c1n[nH]cc1Cl)N1CCCC(n2nnc3cc(F)ccc32)C1 (configuration not stated) | 121.3
Cc1cccc(CN2CC3(CCN(C4CCOC4)CC3)OCC2=O)n1.O=C(O)C(F)(F)F.O=C(O)C(F)(F)F (configuration not stated) | 100.8
COc1cccc(CN2CCC3(CC2)CCN(c2ncc(F)cn2)C3)c1.O=C(O)C(F)(F)F | 3.548
O=C(c1cnc(COc2ccccc2)nc1O)N1CCC(F)(F)CC1 | 10.39
CN(Cc1ccc(F)cc1)C(=O)CN1CCOC(Cn2cncn2)C1 (configuration not stated) | -5.304
Cc1ccsc1CN(C)C(=O)c1ccc(N2CCOCC2)c(F)c1 | 8.665
CCOc1ccc(NC(=O)c2scnc2CC)cc1CO | -2.962
Cc1nc(CNC2CCc3ncnn3C2)oc1C (configuration not stated) | -6.098
CC(C)CN(C)S(=O)(=O)c1ccc(Cl)cc1C#N | -10.78
CNc1cc(C2CCCN2C(=O)CCc2cnn(C)c2C)ccn1 (configuration not stated) | 114.3
Cc1nc[nH]c1CN1CCn2nc(CN3CC[C@H](F)C3)cc2C1 | -2.245
CCN(C(=O)C1CC1)C(c1cccnc1)c1ccc2c(c1)CCO2 (configuration not stated) | -9.628
Cc1cc(C)n(C2CCN(Cc3nc4ccccc4n3C)CC2)n1 | 188.5
CCOC(=O)c1sc2ccsc2c1CNC(=O)CC | 11.82
O=C(O)C(F)(F)F.O=C(O)C(F)(F)F.O=C(c1ccsc1)N1CCC2(CC1)COCCN(Cc1ccncc1)C2 | 15.81

Compound | Percent Effect [%]
CCOc1cccc2c1OCC(C(=O)NS(=O)(=O)c1ccc(C)s1)=C2 | -6.763
Cc1[nH]nc(CCC(=O)N2CCCC(OCc3cccnc3)C2)c1C (configuration not stated) | 1.428
CC(C)CN1CC2(CCN(C(=O)C3CSC(C)(C)C(=O)N3)CC2)CC1=O (configuration not stated) | -2.858
Cc1nn(C)cc1-c1cncn1CCc1ccc2c(c1)OCCO2.Cl | 107.7
CC(=O)N1CCC(CSCc2ccco2)CC1 | -2.113
CN(C(=O)c1cccnc1)C1CCCN(CCc2ccccc2)C1 (configuration not stated) | -6.072
COc1ccccc1CN(C)C(=O)CN1C(=O)OC[C@@H]1c1ccccc1 | -5.71
NS(=O)(=O)CCNC(=O)c1ccc(-c2ccc(F)cc2)cc1F | -11.53
COc1cc(OC)cc(C(=O)NCCCNc2ncccn2)c1 | 15.23
C[C@@H]1C[C@@H]2CCN(C(=O)c3cnccn3)C[C@H]2O1 | -10.48
Cc1noc(C)c1CN1CCCCC1c1nc(-c2ccccc2)no1 (configuration not stated) | 11.76
CCN1CCN(c2ccc(F)cc2C(C)NCc2ccnn2C)CC1 (configuration not stated) | -1.019
COC(=O)c1cccc(-c2nc(CC3CCN(C)CC3)no2)c1 | -1.18
O=C(Cc1cccc(F)c1F)N1CCOC(c2cccc(O)c2)C1 (configuration not stated) | -10.07
CC(=O)N1CCC(c2nc3ccc(C)cn3n2)CC1 | 109.2
Cc1cc(N2CCCN(c3ccnc(C)c3)CC2)ccn1 | 10.82
CCn1ccnc1C1CCCN(C(=O)c2sc(C)nc2C)C1 (configuration not stated) | -9.404
Cc1nccn1CCCC(=O)N1CCC(N(C)c2cccnn2)CC1 | 114.4
CN1CCC2(Cc3ccccc3CN(C(=O)CCN)C2)C1 (configuration not stated) | 104.1
Cc1ccc(N(Cc2ccco2)C(=O)CC2=NN(C)C(=O)C2)cc1 | 134.3
O=C(CSCC1CC1)N1CCc2[nH]nc(COc3ccccc3)c2C1 | 108.9
Cc1n[nH]c(C)c1C1COCCN1C(=O)c1ccccc1 (configuration not stated) | 5.535
O=C(O)[C@@H]1CN(C(=O)c2ccc(F)c(F)c2)C[C@H]1c1cccc(F)c1 | 133.7

Compound | Percent Effect [%]
CN(C)C(=O)C1CCCN(C(=O)c2ccccc2-n2cc(CN)cn2)C1 (configuration not stated) | 125.8
Cc1nccc(N2CC[C@@H]3[C@@H](CCC(=O)N3CCc3ccccc3)C2)n1 | -6.653
Cc1nc(C)n(CCNC2CCN(c3ncnc4c(C)csc34)CC2)n1 | -4.781
O=C(NCC1CCCO1)C1CCN(Cc2nc(C3CC3)no2)CC1 (configuration not stated) | 8.427
COc1ccc(C(C)N2CCC(NS(C)(=O)=O)CC2)cc1Cl (configuration not stated) | -1.711
CCC(NC(=O)NCc1cc(Cl)ccc1OC)c1noc(C)n1 (configuration not stated) | -1.249
Cc1nccnc1N1C[C@H]2CN(C3CCOCC3)C[C@@]2(C(=O)O)C1 | -7.502
COCCN(C)C[C@@H]1CN(C(=O)C(C)(C)c2ccccc2)C[C@@H]1CO | 115.8
CSc1ccccc1CN1C[C@H]2C(=O)N(CC3CC3)C[C@@]2(C(=O)O)C1 | 6.148
CC(C(=O)NCC1(c2cccc(Br)c2)CCC1)S(C)(=O)=O (configuration not stated) | -10.98
Cc1cnn(CC(=O)N2CCC3(CCC(=O)N(CC(C)O)C3)CC2)c1 (configuration not stated) | -3.932
CN(CC(=O)N(C)C(c1ccc(Cl)cc1)c1cccnc1)C1CC1 (configuration not stated) | 97.71
CC(C)c1ncc2c(n1)CN(Cc1nc(-c3cccnc3)no1)CC2 | 97.53
Cc1cc2nc(CO[C@H]3CN(C4CCC4)C[C@H]3F)[nH]c2cc1C | -5.771
CSCc1noc(CN2CC3(CCCC3)CC2=O)n1 | -12.65
Cc1n[nH]c(C)c1-c1cc(-c2cc[nH]c2)nc(N)c1C#N | 123.5
CN1CCC2(Cc3ccccc3CN(C(=O)c3ccc(Cl)cc3)C2)C1 (configuration not stated) | 111.1
Cc1ccc(CN2CCCC(c3nn(C)c4nccnc34)C2)s1 (configuration not stated) | 125.3
CN(Cc1ccc(Cl)cc1)C(=O)Nc1cnn(CC(N)=O)c1 | 3.306
CCN1CCN(Cc2nc(Cc3ccccc3)n[nH]2)CC1 | 2.697
